Screening results from PubChem BioAssay.
Most compounds without a hit are left out; they make up all but 3.1% or so of the library.
DRD3 antagonist – qHTS of D3 Dopamine Receptor Antagonist: qHTS; D(3) dopamine receptor (Homo sapiens), P35462; D3R cells, DiscoveRx beta-arrestin luminescence, antagonist mode; stronger effect = lower value; max response, negative = inhibition, %; 360,000 tested, 2.5% active; in the data active means max response below about -50%; inconclusive means no clear call, values can overlap the other calls; further: on the % scale 0 is the no-effect control and ±100 the full control effect
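Cells plated overnight at 1500 cells/well, then exposed to library compounds with dopamine controls for 90 minutes at 37 degrees C. DiscoveRx reagent added for 30–60 minutes at room temperature; luminescence read, quantitative HTS format.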
DRD3 agonist – qHTS of D3 Dopamine Receptor Agonist: qHTS; D3R DiscoveRx beta-arrestin cells, luminescence, 90 min; 410,000 tested, 0.58% active; max activation, %; D(3) dopamine receptor (Homo sapiens), P35462; in the data active means max activation above about 30%; further: 0% is about no effect
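Cells at 1500/well, incubated overnight, then treated with pinned compounds (dopamine as control) for 90 min at 37 degrees C. DiscoveRx reagent added for 30 - 60 minutes at room temperature; luminescence read.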
uPA generation – qHTS for Inhibitors of Cell Surface uPA Generation; cell surface uPA generation assay, qHTS; Potency, µM (titrated, usually from 38.3 µM), without a hit: at the top dose activity change, negative = inhibition, actives largely listed as inhibitors; 330,000 tested, 0.31% active; AID 540303, 2011; active means well fitted inhibition curve with a large enough effect; inconclusive means small, poorly fitted or top-dose-only effect; inactive means no such curve, though single readings can be large or run the other way; tested in mouse RAW 264.7 cells; further: potency means the concentration at half of the fitted maximal effect; on the % scale 0 is the no-effect control and ±100 the full control effect; nearly all actives have a fitted effect of over 55% in size
RGS4 inh – Inhibitors of Regulator of G Protein Signaling (RGS) 4: qHTS | Regulator of G-protein signaling 4 (Homo sapiens), P49798 | Transcreener GDP fluorescence polarization, RGS4-accelerated GTP hydrolysis | Potency, µM (doses to about 114 µM), for inactives: at the highest dose activity change, negative = inhibition, most hits filed as inhibitors | 390,000 tested, 0.039% active; active means well fitted inhibition curve with a large enough effect; inconclusive means small, poorly fitted or top-dose-only effect; inactive means no such curve, though single readings can be large or run the other way; further: potency means the concentration at half of the fitted maximal effect; on the % scale 0 is the no-effect control and ±100 the full control effect; nearly all actives have a fitted effect of over 75% in size
Target sequence (P49798 whole entry, looked up): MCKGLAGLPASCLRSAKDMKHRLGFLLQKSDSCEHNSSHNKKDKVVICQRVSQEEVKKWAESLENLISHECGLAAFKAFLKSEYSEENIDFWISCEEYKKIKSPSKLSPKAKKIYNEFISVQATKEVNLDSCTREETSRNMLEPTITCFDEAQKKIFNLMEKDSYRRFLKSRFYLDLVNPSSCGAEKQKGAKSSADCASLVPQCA
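MLSMR compounds (23 nl, pin-transferred) preincubated 10 min at room temperature with a 500nM (2x) first reagent, then RGS4 at 900nM (2x) plus Transcreener GDP mix added; fluorescence polarization (620/688 nm) read before and after 90 min at 30 °C.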
* marks the source's active call; other numbers are inactive results.

For CCOc1ccc(S(=O)(=O)NCc2cccs2)cc1 the results were DRD3 antagonist 18.5, DRD3 agonist -8.5 and RGS4 inh -12.7%.
For CCCCn1c(SCC(=O)N2CCN(c3ccccc3)CC2)nc2ccsc2c1=O the results were DRD3 antagonist 0.0, DRD3 agonist 35.4*, uPA generation -22.4% and RGS4 inh -16.1%.
For CCN(CC)CCn1c(NC(=O)c2ccc(C(F)(F)F)cc2)nc2ccccc21 the results were DRD3 antagonist -54.2*, DRD3 agonist -10.9, uPA generation 0.8% and RGS4 inh -18.8%.
`C=CCNCCCOc1ccc(C)cc1Br` gave DRD3 antagonist inconclusive, DRD3 agonist -31.4, uPA generation -4.2% and RGS4 inh -10.6%.
For COc1ccc(NC(=O)CCc2c(C)nc3c(c2C)c(=O)n(C)c(=O)n3C)cc1OC the results were DRD3 agonist 4.7 and RGS4 inh -6.8%.
Screening CCN1c2ccccc2-n2cccc2C12CCN(C(=O)Nc1ccccc1Br)CC2 returned DRD3 agonist -4.0 and RGS4 inh 4.6%.
Screening Cc1ccc2c(=O)c(C(=O)c3ccc(Cl)cc3)cn(CC(=O)Nc3ccc4c(c3)OCCO4)c2n1 returned DRD3 agonist 4.3 and RGS4 inh -17.2%.
Screening COCCNC(=S)Nc1cc(OC)c(OC)cc1C#N returned DRD3 antagonist -50.8*, DRD3 agonist -2.6, uPA generation 2.0% and RGS4 inh -0.7%.
For Cn1cnc([N+](=O)[O-])c1S(=O)(=O)Oc1ccccc1 the results were DRD3 antagonist -83.8*, DRD3 agonist -14.9, uPA generation -17.7% and RGS4 inh -24.0%.
`CCc1sc(Nc2ccc(C)cc2Br)nc1-c1cc2cccc(OC)c2oc1=O` gave DRD3 agonist 3.7 and RGS4 inh -5.7%.
COc1ccc(NC(=S)N(CCCN2CCCC2)Cc2cccs2)cc1 was read as DRD3 antagonist -64.2*, DRD3 agonist -26.8, uPA generation -0.1% and RGS4 inh 7.6%.
O=C(Nc1ccccc1F)c1ccc(C(=O)c2ccccc2)cc1 was read as DRD3 antagonist -72.9*, DRD3 agonist -10.2, uPA generation -2.5% and RGS4 inh 24.5%.
`CC(NCCCSc1ccccc1)C(O)c1ccc(O)cc1` (configuration not stated) gave DRD3 antagonist -61.6* and DRD3 agonist -14.2.
Screening COC(=O)c1ccccc1NC(=O)C1CCN(C(=O)N2CC(C)Oc3ccccc32)CC1 (configuration not stated) returned DRD3 agonist 1.7 and RGS4 inh -9.7%.
For CC1CCN(C(=O)c2ccc(NC3=C(Cl)C(=O)N(Cc4ccccc4)C3=O)cc2)CC1 the results were DRD3 antagonist -53.0*, DRD3 agonist -33.1, uPA generation inconclusive and RGS4 inh -27.1%.
`COc1ccc2c(c1)sc1ncc(C(=O)NCc3cccc(C)c3)c(=O)n12` gave DRD3 agonist 5.5 and RGS4 inh 7.7%.
Screening CCOC(=O)c1cccc(NC(=O)CCc2c(C)nn(-c3ccc(N4CCOCC4)nn3)c2C)c1 returned DRD3 agonist -8.6 and RGS4 inh 3.2%.
CCOc1ccc(NC(=O)c2cc(S(=O)(=O)N3CCc4ccccc43)ccc2F)cc1 was read as DRD3 agonist 3.7 and RGS4 inh 8.5%.
Cn1cnnc1SCC(=O)NCCC1=CCCCC1 was read as DRD3 antagonist -10.0, DRD3 agonist -0.6, uPA generation 5.0% and RGS4 inh -5.3%.
For Cc1cc2c(cc1C)NC(c1c(C)n(C)n(-c3ccccc3)c1=O)C1=C(CC(C)(C)CC1=O)N2 (configuration not stated) the results were DRD3 antagonist -92.9*, DRD3 agonist -1.6, uPA generation -2.7% and RGS4 inh -26.5%.
CCOc1ccccc1CNC(=O)C1CCN(C(=O)N2CC(CC)Oc3ccc(C)cc32)CC1 (configuration not stated) was read as DRD3 agonist -3.1 and RGS4 inh -1.7%.
For O=S(=O)(Nc1cccc2ccccc12)c1ccc2ccccc2c1 the results were RGS4 inh -42.9%.
Screening COc1ccc(Cl)cc1-c1n[nH]c(=S)n1C1CCCCC1 returned DRD3 antagonist -59.8*, DRD3 agonist -2.0, uPA generation 0.5% and RGS4 inh -25.7%.
For CCN(CC)S(=O)(=O)c1cccc(S(=O)(=O)c2cccc(S(=O)(=O)N(CC)CC)c2)c1 the results were DRD3 antagonist 12.3, DRD3 agonist 36.2* and RGS4 inh 31.2%.
